Data taken from PubChem BioAssay AID651558 (National Center for Advancing Translational Sciences (NCATS), 2012).
The whole screen tested about 1,200 compounds, of which about 480 (40%) were called active. Not shown: some 29% with an inconclusive outcome. Calls follow the shape of the dose curve; as a rule, active = well fitted inhibition curve with a large enough effect; inconclusive = small, poorly fitted or top-dose-only effect; inactive = no such curve, though single readings can be large or run the other way. The list shows a part of the results.

assay: qHTS Assay to Find Inhibitors of Chronic Active B-Cell Receptor Signaling: Hit Validation in Primary Screen; conditions: ABC-DLBCL IkB-luc/CBR ratio luminescence, 4 h; series mostly up to 46.1 µM; also: nearly all actives have a fitted effect of over 75% in size
Source text: Diffuse large B-cell lymphoma (DLBCL) is the most common category of non-Hodgkin lymphoma, with ~20,000 new cases per year in the United States. DLBCL should be regarded as a collection of different neoplasms. Microarray gene expression analysis has defined two principal types of DLBCL, named for their similarity to normal B cell stages or activation states: a germinal center B-cell (GCB) type, and an activated B-cell (ABC) type. In ABC-DLBCL, a constitutive high-level activity of the NF-kappaB family of transcription factors has been observed (1) and NF-kappaB target genes are more highly expressed in ABC primary tumors than in GCB tumors. Functional studies have shown a constitutive high-level activity of the IkappaB (inhibitor of kappa-B) kinase (IKK) complex. […] Further analysis of DLBCL primary tumors for NF-kappaB target gene expression imply that although CARD11 is required for constitutive IKK activity in all ABC-DLBCL lines, mutations in CARD11 may be the root cause of IKK activation only in lines or tumors with such mutations. In other words, CARD11 mutations may explain NF-kappaB activation in only 10% of ABC-DLBCL cases. […] This process has been termed 'chronic active BCR signaling' (CABS). The goal of this screen is to find small-molecule inhibitors of the CABS pathway found in ABC-DLBCL lines using a cell-based assay that measures IkappaBalpa stability, which has already been extensively validated in the OCI-Ly3 line (PubChem AID:445; REF: 4). […] A cell-sensor assay for I-kappa-B-alpha stabilization has been developed. The assay uses green (CBG68) and red (CBR) emitting beetle luciferases [Chroma-GloTM developed by Promega Corp.] where the green luciferase is fused to IkappaBalpha and the red luciferase is present in its native state. Both luciferase genes are stably present in the TMD8 human ABC DLBCL cell line, but their expression is under the control of tetracycline-inducible promoters. Following the addition of doxycycline to induce expression of the luciferases, the green luminescence in control cultures rises only slowly because the CBG fusion partner IkappaBalpha is targeted by IKK activity for rapid degradation. In contrast, green luminescence rises rapidly in the presence of proteasome inhibitors or IKK inhibitors. The rise in red luminescence of CBR is not affected by proteasome or IKK inhibitors, and serves as normalization for cell number and nonspecific effects. Compounds were screened as a concentration-titration series that ranged from 46 uM to 3 nM. NIH Molecular Libraries Probe Production Network [MLPCN] NIH Chemical Genomics Center [NCGC] MLPCN Grant: R03 DA031086 PI Name: Dr. R. Eric Davis
Cells were seeded in 1536-well plates at 5000 cells/4uL in IMDM medium containing 0.5% FBS, w/o phenol red, 1% penicillin/streptomycin. Then, 23 nL of compounds or DMSO were delivered to each well using a pin tool. One uL 20ng/ml doxycycline was then dispensed into white solid 1536-well plates and the plates were incubated at 37C/5% C02 in a cell incubator for 4 hrs. Then 4 uL luminescent substrate mix (in-house prepared: 150 mM Tris-Cl, pH 7.6, 3 mM MgCl2, 1% Triton X-100, 5 mM DTT, 0.2 mM CoA, 0.15 mM ATP, 5 mM D-luciferin, final concentrations) was added to each well. The plate was incubated at r.t. for 10-15 min. The plates were measured on a ViewLux plate reader for green luminescence (540/20 nm filter) and red luminescence (618/8 nm filter). The green and red luminescent signals were corrected for red and green luminescence filter overlap using previously determined filter calibration constants (determined using the procedure outlined in the Promega Technical Manual; REF 4). The %Activity was determined from the ratio of corrected green/red luminescent values. MG132 were used as control. Green luminescent and ratio %Activity was determined by normalizing to the difference in signal between basal cells (0% Activity) and cells incubated with 10 uM of the proteasome inhibitor MG-132 (100% Activity). […]
Potency is read from the fitted curve at half-maximal effect.

Row | SMILES | Potency
1 | COc1cc2c(c(OC)c1OC)-c1ccc(OC)c(=O)cc1C(NC(C)=O)CC2 (stereo not given) | 0.206 µM (active)
2 | COc1ccc(CNC(=O)/C(C#N)=C/c2cccc(OC)c2OC)cc1 | 18.4 µM (active)
3 | COc1cc2c(cc1OC)-c1cc(NC3CCCCC3)nc(=O)n1CC2 | 23.1 µM (active)
4 | NS(=O)(=O)c1cc(C(=O)OCC(=O)N2CCc3ccccc3C2)ccc1Cl | inactive
5 | N#CCSc1nc(N)c(C#N)c(C2CCCCC2)c1C#N | inactive
6 | Cc1ccc(C)c(-n2c3nc(=O)[nH]c(=O)c-3cc3cc([N+](=O)[O-])ccc32)c1 | inactive
7 | COC(=O)C1C(O)=C(C=Nc2cccc3ccccc23)C(=O)CC1(C)C (stereo not given) | 18.4 µM (active)
8 | COC(=O)c1ccc(C)c(NS(=O)(=O)c2ccc3c(c2)OCCO3)c1 | 9.2 µM (active)
9 | CCCCN(C(=O)CSc1nc2ccccc2n1CC)C1CCS(=O)(=O)C1 (stereo not given) | inactive
10 | CCOc1ccc(S(=O)(=O)N2c3ccccc3CC2C)cc1 (stereo not given) | 14.6 µM (active)
11 | Cc1ccc(S(=O)(=O)N2CCN(C(=O)CSc3n[nH]c(N)n3)CC2)c(C)c1 | inactive
12 | NNC(=O)c1cc2cc(OC(F)(F)F)ccc2[nH]1 | inactive
13 | CCC(=O)[C@@]1(C)[C@H](C)C[C@H]2[C@@H]3CCC4=CC(=O)C=C[C@]4(C)[C@H]3[C@@H](O)C[C@@]21C | inactive
14 | COCCn1c(-c2cccc([N+](=O)[O-])c2)nc2c1c(=O)[nH]c(=O)n2Cc1ccccc1 | inactive
15 | O=C(NN=C1CCCC1)c1[nH]c2ccc(Cl)cc2c1-c1ccccc1 | 13 µM (active)
16 | O=S1(=O)[C@H]2C[C@H](CO)O[C@@]2(CO)CN1Cc1ccc(-c2cccc(Cl)c2)cc1 | inactive
17 | CCOc1ccccc1C1CC(=O)Nc2cc3c(cc21)OCCO3 (stereo not given) | 10.3 µM (active)
18 | COc1cc(C(=O)N/N=C/c2ccsc2C)cc(OC)c1OC | 2.31 µM (active)
19 | CCC1=Nc2cc(C(=O)NCCCOC(C)C)ccc2Sc2ccc(C)cc21 | 2.59 µM (active)
20 | CCC(=NCCc1c(C)[nH]c2ccc(C)cc12)C1=C(O)CC(c2ccccc2)CC1=O (stereo not given) | 0.82 µM (active)
21 | COc1ccc2nc(NC(=S)NC(=O)c3ccco3)sc2c1 | inactive
22 | C=CCn1c(O)c(N=NC(=S)Nc2ccccc2C)c2cc(S(=O)(=O)N3CCOCC3)ccc21 | inactive
23 | CCOC(=O)c1ccc(NC(=S)NNC(C)(C)C)cc1 | inactive
24 | Oc1cccc(Nc2nc(N3CCOCC3)nc(N3CCOCC3)n2)c1 | 8.2 µM (active)
25 | COC(=O)COc1cccc2c(=O)n(CC(=O)NCc3ccccc3)ccc12 | 9.2 µM (active)

Row | SMILES | Potency
26 | Nc1ncnc2c1ncn2[C@@H]1O[C@H](COP(=O)(O)O)[C@@H](O)[C@H]1O | inactive
27 | COc1ccc(C2CC(=O)Oc3cc(OC)c(OC)c(OC)c32)cc1 (stereo not given) | inactive
28 | COCCCNC(=O)C[C@H]1C[C@H](C(=O)N2CCCCC2)[C@@]2(C)c3[nH]c4ccc(Cl)cc4c3CCN2C1=O | inactive
29 | CCOc1ccc(C(=O)NC(=S)Nc2cccc(S(=O)(=O)NC3=NCCC3)c2)cc1 | 18.4 µM (active)
30 | COc1ccc(C(=O)N/N=C/c2ccccc2OC(=O)c2ccccc2)cc1 | 0.651 µM (active)
31 | Cc1noc(C)c1COc1ccc(CC(=O)NCc2ccccc2)cc1 | 14.6 µM (active)
32 | O=C(c1ccc(CS(=O)c2ccccc2Cl)o1)N1CCN(c2ccccc2)CC1 (stereo not given) | 14.6 µM (active)
33 | CSc1nc(N(C)NC(=O)c2ccc(Cl)cc2)c2ccccc2n1 | inactive
34 | CC1=Nc2cc(C(=O)NCCCOC(C)C)ccc2Sc2ccc(C)cc21 | 7.31 µM (active)
35 | CC(/C=N/NC(=O)c1cc(-c2ccc(Cl)cc2)nc2ccccc12)=C\c1ccco1 | 2.91 µM (active)
36 | CCCOc1ccccc1C1CC(=O)Nc2cc3c(cc21)OCO3 (stereo not given) | 6.51 µM (active)
37 | N#Cc1ccccc1NC(=O)c1cccc(COc2ccc(Cl)cc2Cl)c1 | inactive
38 | Cc1ccc(C(=O)c2cc([N+](=O)[O-])ccc2N2CCCCC2)cc1C | 6.51 µM (active)
39 | Cc1cccc(OCCCC(=O)NNC(=O)c2cccc(N(C)C)c2)c1 | inactive
40 | COc1ccc(/C=N/NC(=O)c2cc3c(OC)ccc(OC)c3[nH]2)cc1O | 2.31 µM (active)
41 | Oc1ccc(-c2nc3cnccn3c2Nc2ccc3c(c2)OCCO3)cc1 | 23.1 µM (active)
42 | COc1ccc(NS(=O)(=O)c2cc(-c3cnc(C4CC4)o3)ccc2C)cc1 | 23.1 µM (active)
43 | O=Cc1cc2ccccc2nc1SCc1ccc(Cl)c(Cl)c1 | inactive
44 | CCOc1ncccc1C(=O)N1CCN(c2cc(Cl)ccc2C)CC1 | 8.2 µM (active)
45 | CCOc1ccccc1OCC(=O)N/N=C(\C)Cc1ccc(OC)cc1 | inactive
46 | CSc1nc(N(C)NC(=O)c2cccc(C)c2)c2ccccc2n1 | 1.3 µM (active)
47 | COc1ccc(-c2nn(-c3ccccc3)cc2/C=N/NC(N)=S)cc1OC | 20.6 µM (active)
48 | CCc1ccccc1NC(=S)N=Nc1c(O)n(C)c2ccc(S(=O)(=O)N3CCOCC3)cc12 | inactive
49 | COc1ccc(/C=N\NC(=O)c2c(C)nc3ccc(Br)cn23)cc1 | inactive
50 | NC(=S)N/N=C/c1ncc(C(F)(F)F)cc1Cl | inactive
